High-throughput results as filed in PubChem BioAssay.
GPT2 inhibitor = inhibitors of human GPT2 alanine aminotransferase; Q8TD30; Recombinant GPT2, coupled pyruvate oxidase/HRP Amplex Red fluorescence; Potency, µM (titrated, usually from 57.7 µM), for the others: top-dose activity change, negative = inhibition, usual class: inhibitors; 0.25% of 100,000 active; AID 1671188; further: potency means the concentration at half of the fitted maximal effect; on the % scale 0 is the no-effect control and ±100 the full control effect; nearly all actives have a fitted effect of over 60% in size
Target sequence (Q8TD30 whole entry, looked up): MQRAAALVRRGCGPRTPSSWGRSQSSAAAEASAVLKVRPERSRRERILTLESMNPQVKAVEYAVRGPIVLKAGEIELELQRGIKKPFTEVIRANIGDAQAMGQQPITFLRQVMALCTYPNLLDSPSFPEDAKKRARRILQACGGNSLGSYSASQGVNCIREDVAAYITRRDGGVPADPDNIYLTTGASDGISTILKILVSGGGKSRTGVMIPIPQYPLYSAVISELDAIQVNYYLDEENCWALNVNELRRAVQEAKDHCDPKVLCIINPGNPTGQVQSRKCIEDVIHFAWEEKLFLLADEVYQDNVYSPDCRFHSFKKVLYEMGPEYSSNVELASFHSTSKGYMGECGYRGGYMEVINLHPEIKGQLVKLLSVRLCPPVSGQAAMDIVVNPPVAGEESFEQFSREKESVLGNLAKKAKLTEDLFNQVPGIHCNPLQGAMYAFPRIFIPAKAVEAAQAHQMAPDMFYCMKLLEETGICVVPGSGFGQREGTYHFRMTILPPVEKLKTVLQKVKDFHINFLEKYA
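Recombinant GPT2 (10ng/uL) with 250uM a-KG and 2mM L-alanine, 30 min at room temperature, in HEPES pH 7.5 buffer. Pyruvate detected by pyruvate oxidase/HRP/Amplex Red fluorescence after 30 min in the dark; AOA (50uM) as positive control.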
GPT2 inh cnf = confirmation of human GPT2 inhibitors | Potency, µM, hits mostly inhibitors | shares compounds with GPT2 inhibitor | 90% of 95 active | AID 1671187 | GPT2 enzyme, coupled Amplex Red pyruvate fluorescence
Numbers without * were called inactive; i = inactive; ? = inconclusive; nt = no result shown; [ ] = another dose, or the depositor's remark. This is one part of a sample in which hits are shown more often than they occur. The call rests on the fitted dose curve; in most records, active means well fitted inhibition curve with a large enough effect; inconclusive means small, poorly fitted or top-dose-only effect; inactive means flat fitted curve, though single readings scatter.

SMILES	GPT2 inhibitor	others
C=CC(=O)Nc1cccc(Nc2nc(Nc3ccc(NC4CN(CCF)C4)cc3OC)ncc2C(F)(F)F)c1	8.9µM*	GPT2 inh cnf=3.1*
COCCN1C(=O)c2cccn2CC1CNC(=O)c1ccc(-n2c(C)ccc2C)cc1 (stereo not given)	i
COc1ccccc1Nc1ccnc(N2CCN(C(=O)c3ccccc3Cl)CC2)n1	i
COc1ccc(Nc2ccnc(N3CCC(C(=O)NCc4ccccc4OC)CC3)n2)cc1	i
O=C(c1cnccn1)N1CCC2(CC1)CCC(O)(CN1CCc3ccccc31)CC2	?	GPT2 inh cnf=1.1*
Cc1ccc(CNC(=O)N2CCCCCC2c2nc(-c3ccccc3)no2)cc1 (stereo not given)	i
O=C(C1CCCCN1Cc1ccc(-c2ccsc2)cc1)N1CCC(Cc2ccccc2)CC1 (stereo not given)	i
O=C(O)/C=C/c1ccc(O)c(O[C@@H]2O[C@H](CO)[C@@H](O)[C@H](O)[C@H]2O)c1	i
CC(C)CCNC(=O)C1CC(=O)N(c2n[nH]c3ccccc23)C1 (stereo not given)	0%
COc1ccc(-c2cn(C)c(=O)n3cc(COc4ccnn4C)nc23)cc1	4%[88.5 µM]
COc1cc(-c2nc3c([nH]2)CCCNC3=O)ccc1O	?	GPT2 inh cnf=6.1*
Cc1ccc(CCN2CCCC23Cc2ccccc2CNC3=O)cc1 (stereo not given)	i
Cc1ccc(Nc2ccnc(N3CCCC(C(=O)NCc4ccccc4F)C3)n2)cc1 (stereo not given)	-14%
Cc1noc2c(-c3cccnc3NCCN3CCOCC3)cc(-c3ccccc3)nc12	1%[88.5 µM]
O=C1C(Cl)=C(NCCN2CCOCC2)C(=O)c2ncccc21	1.4µM*	GPT2 inh cnf=1.5*
C[C@@H]1CN(C(=O)Cn2ccc(=O)[nH]c2=O)C[C@@]1(O)C1CCC1	i
COc1ccccc1-c1cc(C(=O)NCc2cccc(Cl)c2)nn2cccc12	2%
CCOC(=O)C1CCCN(C(=O)c2cn3cc(-c4ccc(OC)cc4)sc3n2)C1 (stereo not given)	i
Cc1cccc(-c2cccc(CN3CCC(NC(=O)c4ccccc4Cl)CC3)c2)c1	i
Cn1nccc1OCc1cn2c(=O)n(C)cc(-c3ccc(F)cc3)c2n1	nt	GPT2 inh cnf=6.3*
COc1ccccc1Cn1c(=O)c(C(=O)N2CCC(Cc3ccccc3)CC2)nc2cccnc21	-3%
CC1(COc2cccnc2)COc2ccc(C(=O)NCc3ccc(F)cc3)cc2N1 (stereo not given)	-14%[88.5 µM]
COCCNC(=O)c1cn2cc(-c3ccc(C)cc3)sc2n1	-10%[88.5 µM]
O=C1NCCCc2[nH]c(-c3nc(-c4ccncc4)n[nH]3)nc21	-8%
COc1ccc(-c2nc3c([nH]2)CC(C)(C)CNC3=O)cc1OC	i[11.5 µM]
SMILES	GPT2 inhibitor	others
O=C(NCCN1CCOCC1)c1c[nH]c2ncccc12	-4%[88.5 µM]
Cc1cnc(C(=O)N2CCC3(CC2)CCC(O)(CN(C)C)CC3)cn1	-18%
COc1cccc(-c2ccc(C(=O)N3CCC(N[S+](=O)([O-])c4c(C)noc4C)CC3)cc2)c1	-10%
Cc1nn2c(c1-c1ccccc1-c1ccccc1)N(CCC(C)C)CCC2	-15%[88.5 µM]
O=C(NCCc1ccc(Cl)cc1)c1ccc2nnc(-c3cc(F)ccc3F)n2c1	-7%
O=C(/C=C/c1ccc(O)cc1)c1ccc(O)cc1O	-16%
CNC(=O)[C@H]1CN(C(=O)Cc2cccs2)[C@]2(C)C(=O)N(CCOC)c3ccccc3[C@H]12	i
O=C(O)C=Cc1ccc(O)c(O)c1	4.3µM*	GPT2 inh cnf=3.4*
C=CC(=O)Nc1cccc(Nc2nc(Nc3ccc(OCCOC)cc3)ncc2F)c1	i
Cn1cc(-c2ccc(F)cc2)c2nc(CO)cn2c1=O	-19%[88.5 µM]
CC(=O)NCC(=O)N1C2CCC1c1cc(Nc3ncc(C(F)(F)F)c(NC4CCC4)n3)ccc12 (stereo not given)	1%
CC(C)[C@]1(O)CN(C(=O)Cn2[nH]c3ccccc3c2=O)C[C@H]1C	?	GPT2 inh cnf=4.3*
O=C(c1cnccn1)N1CCC2(CC1)NCCc1c2[nH]c2ccccc12	2%
